This note sets out measurements from the supplement of paper PMC8866396.

Assay [1] concerns IL-6-GFP PC-9GR. Put plainly: cell viability (CCK-8 OD) relative to DMSO control (fraction of control); higher = more viable cells. Particulars: compound concentration: 10 uM; treatment time: 48 h. A digest of the protocol:
(§1)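 Each well's viability is its CCK-8 optical density divided by that of the vehicle control well. The cells, PC-9 and PC-9GR lung cancer lines overexpressing IL-6-GFP from a lentiviral construct, were seeded at 3000 cells/well in 96-well plates and exposed for 48 h to each compound of a purchased 510-compound library at a final 10 μM, in two independent replicates.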

Assay [2] deals with IL-6-GFP PC-9. The description is as above. Particulars: compound concentration: 10 uM; treatment time: 48 h. Put shortly: as §1

Each structure is given as a SMILES string. ± gives the standard deviation of the averaged measurements.

For the compound `Cc1cnc(Nc2ccc(OCCN3CCCC3)cc2)nc1Nc1cccc(S(=O)(=O)NC(C)(C)C)c1`, the figures for the cell viability in assay [1] and in assay [2] were 0.186 ± 0.081 and 0.3 ± 0.12, respectively.
For `Nc1ccc(O)c(C(=O)O)c1` [Mesalamine] the same measures were 1.27 ± 0.035 and 1.06 ± 0.072.
Taken in the same sequence, the figures for `COC(c1ccccc1)(c1ccccc1)C(Oc1nc(C)cc(C)n1)C(=O)O` (stereo not drawn) [Ambrisentan] were 1.22 ± 0.077 and 1.25 ± 0.37.
For `COc1cccc2c1C(=O)c1c(O)c3c(c(O)c1C2=O)CC(O)(C(=O)CO)CC3OC1CC(N)C(OC2CCCCO2)C(C)O1` (stereo not drawn) [Pirarubicin] the same measures were 0.33 ± 0.12 and 0.208 ± 0.13.
Turning to `Cl.O=C1NCC2(CCN(CCc3ccccc3)CC2)O1` [Fenspiride HCl], the cell viability in assay [1] is 1.02 ± 0.044; in assay [2], 1.24 ± 0.015.
For `CCCC(=O)OC1(C(=O)CCl)C(C)CC2C3CCC4=CC(=O)C=CC4(C)C3(F)C(=O)CC21C` (stereo not drawn) [clobetasone butyrate] the same measures were 0.995 ± 0.17 and 0.99 ± 0.3.
On to `Nc1cccc2c1C(=O)N(C1CCC(=O)NC1=O)C2=O` (stereo not drawn) [Pomalidomide], for which the cell viability in assay [1] turned out to be 1.5 ± 0.33; in assay [2] it was 1.22 ± 0.12.
Taken in the same sequence, the figures for `CN1CCC(=C2c3ccccc3CCn3c(C=O)cnc32)CC1` [Alcaftadine] were 0.751 ± 0.18 and 1.07 ± 0.21.
For `CC(=O)OC(C)C(C)C(=O)OCC12C3CC4(C)C(=CCC5C6(C)CCC(OC7OC(C(=O)[O][Na])C(OC8OC(CO)C(O)C(O)C8O)C(O)C7OC7OCC(O)C(O)C7O)C(C)(CO)C6CCC54C)C1CC(C)(C)C(O3)C2O` (stereo not drawn) [Sodium Aescinate] the same measures were 0.632 ± 0.25 and 1 ± 0.18.
For `Cc1ccc(Nc2nccc(N(C)c3ccc4c(C)n(C)nc4c3)n2)cc1S(N)(=O)=O.Cl`, the cell viability was 0.886 ± 0.13 in assay [1] and 0.532 ± 0.1 in assay [2].
For `CNC(=O)c1ccc(N2C(=S)N(c3cnc(C#N)c(C(F)(F)F)c3)C(=O)C23CCC3)cc1F` the same measures were 1.03 ± 0.13 and 1.02 ± 0.11.
On to `CC(C(=O)O)c1cccc(C(=O)c2ccccc2)c1` (stereo not drawn) [Ketoprofen], for which the cell viability in assay [1] came to 1.64 ± 0.37; in assay [2], 1.02 ± 0.11.
Taken in the same sequence, the figures for `CCC(C)C(=O)OC1CC(O)C=C2C=CC(C)C(CCC(O)CC(O)CC(=O)O)C21` (stereo not drawn) [Pravastatin] were 1.48 ± 0.39 and 0.999 ± 0.22.
For `CC(C)(C#N)c1cc(Cn2cncn2)cc(C(C)(C)C#N)c1` [Anastrozole] the same measures were 1.15 ± 0.045 and 1.01 ± 0.078.
As for `S=c1nc[nH]c2nc[nH]c12` [Mercaptopurine (6-MP)], the cell viability in assay [1] was determined as 1.13 ± 0.24; in assay [2] it was 1.33 ± 0.29.
Taken in the same sequence, the figures for `Cl.Cl.Cl.Cl.Cl.Cl.Cl.Cl.c1cc(CN2CCCNCCNCCCNCC2)ccc1CN1CCCNCCNCCCNCC1` [Plerixafor 8HCl (AMD3100 8HCl)] were 1.04 ± 0.12 and 1.13 ± 0.1.
For `C1N2CN3CN1CN(C2)C3` [Methenamine] the same measures were 1.09 ± 0.19 and 0.9499 ± 0.009.
For `Nc1ccc(C(=O)[O-])c(O)c1.[Na+]` [Sodium 4-Aminosalicylate] the same measures were 1.02 ± 0.3 and 0.895 ± 0.055.
For `C=CC(=O)Nc1cccc(Oc2nc(Nc3ccc(N4CCN(C)CC4)cc3)nc3ccsc23)c1`, the figures for the cell viability in assay [1] and in assay [2] were 0.393 ± 0.19 and 0.465 ± 0.07, respectively.
Turning to `Cn1cnc2c(F)c(Nc3ccc(Br)cc3F)c(C(=O)NOCCO)cc21`, the cell viability in assay [1] came to 0.812 ± 0.043; in assay [2], 1.2 ± 0.19.
Taken in the same sequence, the figures for `CNC(=O)c1cc(Oc2ccc(NC(=O)Nc3ccc(Cl)c(C(F)(F)F)c3)cc2)ccn1` [Sorafenib] were 0.634 ± 0.37 and 0.565 ± 0.1.
For `O=C1Nc2ccccc2/C1=C1\Nc2ccccc2C1=O` [Indirubin] the same measures were 1.28 ± 0.29 and 0.916 ± 0.059.
As for `NC(CCC(=O)NC(CS)C(=O)NCC(=O)O)C(=O)O` (stereo not drawn) [Glutathione], the cell viability in assay [1] was 1.06 ± 0.11; in assay [2], 1.1 ± 0.15.
For `NC(=O)c1cccc2cn(-c3ccc(C4CCCNC4)cc3)nc12` (stereo not drawn) [Niraparib (MK-4827)] the same measures were 0.841 ± 0.011 and 0.918 ± 0.045.
Taken in the same sequence, the figures for `Cc1cn(-c2cc(NC(=O)c3ccc(C)c(Nc4nccc(-c5cnccn5)n4)c3)cc(C(F)(F)F)c2)cn1` [Radotinib] were 0.7942 ± 0.0035 and 1.1 ± 0.038.
Taken in the same sequence, the figures for `N#Cc1ccc(C2CCCc3cncn32)cc1` (stereo not drawn) [Fadrozole] were 0.6645 ± 0.0044 and 1.18 ± 0.074.
For `COC(=O)NC(C(=O)N1CCCC1c1ncc(-c2ccc(-c3ccc(-c4cnc(C5CCCN5C(=O)C(NC(=O)OC)C(C)C)[nH]4)cc3)cc2)[nH]1)C(C)C` (stereo not drawn), the figures for the cell viability in assay [1] and in assay [2] were 1.41 ± 0.14 and 1.18 ± 0.11, respectively.
Taken in the same sequence, the figures for `CC1CC2C3CCC4=CC(=O)C=CC4(C)C3(F)C(O)CC2(C)C1(O)C(=O)CO` (stereo not drawn) [Betamethasone] were 1.24 ± 0.11 and 1.29 ± 0.29.
For `CCCS(=O)(=O)Nc1ccc(F)c(C(=O)c2c[nH]c3ncc(-c4ccc(Cl)cc4)cc23)c1F` [Vemurafenib (PLX4032, RG7204)] the same measures were 1.06 ± 0.1 and 1.05 ± 0.15.
